Compounds without any hit were thinned out: in the full panel of roughly 83,000, 20% have a hit.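 In brief: 96-well plates, 48 h treatment, single concentration, percent growth endpoint.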 Active and inactive are the calls of the source. The calls were made as follows: active = growth percent below 10; inactive = the rest.

The assay relates to HL-60(TB) leukemia. Put plainly: NCI-60 one-dose screen, 48 h (100 = growth as untreated, 0 = no growth, -100 = all killed). Conditions: 10 µM unless noted.
On to `O=C(O)c1ccc2nc(-c3ccc(OCCCCCOc4ccc(-c5nc6ccc(C(=O)O)cc6[nH]5)cc4)cc3)[nH]c2c1`, for which the growth was 108% (inactive).
Under `O=C1OCC/C1=C\OCCCO/C=C1\CCOC1=O` stands 104% (inactive); under `O=C(COC(=O)[C@H](C[Se][Se]C[C@H](NC(=O)c1ccc(Br)cc1F)C(=O)OCC(=O)c1ccc(F)cc1)NC(=O)c1ccc(Br)cc1F)c1ccc(F)cc1`, -45.3% (active); under `COc1ccc(CNc2c3ccccc3nc3ccccc23)cc1`, 43% (inactive).
To `c1csc(-c2cn3nc(-c4c[nH]c5ccccc45)sc3n2)c1` belongs 7.07% (active); to `CN1C(=O)CCC(N2C(=O)c3cccc(NCCOCCOCCNC(=O)c4cc5c(o4)C(=O)c4ccccc4C5=O)c3C2=O)C1=O` (stereo not given), 0.337% (active); to `O=S(=O)(NCCNc1nccc(-c2c(-c3cccc(O)c3)nc3occn23)n1)c1cccc(F)c1`, 76.6% (inactive).
To `COc1ccc(OC)c(CCn2cncc2-c2c[nH]c3ccccc23)c1` belongs 80.8% (inactive); to `N#C/C(=C\c1c(-c2ccccc2)[nH]c2ccccc12)C(=O)c1ccc(Cl)cc1`, 12.7% (inactive); to `O=C(C1=Cc2cc3ccccc3n2Cc2cnnn21)c1ccc(F)cc1`, 98% (inactive).
For `OCCNc1ccccc1`, the growth is 100% (inactive).
Turning to `Cc1nc2c(O)cccc2cc1CO`, the growth was 81.7% (inactive).
Under `COc1ccc(OC)c(/C=C2\Oc3cc(OCCN4CCCC4)ccc3C2=O)c1` stands 69.2% (inactive).
To `Cc1ccc2c(C3C(C#N)=C(N)Oc4cc5ccccc5cc43)cc(=O)oc2c1` (stereo not given) belongs -14.2% (active).
Under `CCN1CCN(CCOc2ccc(CNc3ccc4nc(CCC5CCCCC5)[nH]c4c3)cc2)CC1` stands -12.7% (active); under `c1ccc([I+]c2ccccc2)cc1`, 52% (inactive); under `c1ccc(COc2ccc(Nc3ncnc4c3cnn4-c3ccccc3)cc2)cc1`, 99.8% (inactive).
Take `CC1=C2[C@@H](CC1)[C@]1(C)O[C@@](C3CCCCC3)(C[C@H]1OC(=O)CO)[C@H]2OC(=O)/C=C/c1ccccc1`: the growth is 82.5% (inactive).
Consider `O=C(/C=C/c1cccc(Cl)c1)c1cccc(OCCCOc2cccc(C(=O)/C=C/c3cccc(Cl)c3)c2)c1`, for which the growth was 93.1% (inactive).
Under `CN(C)c1ccc2c(c1)OC(N)=C(C#N)C2c1ccc2c(c1)CCCN2C` (stereo not given) stands 5.46% (active); under `CCOC(=O)C1CCN(c2ccc(N3C[C@@H](CNCc4ccc(C(=N)N)cc4)OC3=O)cc2)CC1`, 101% (inactive).
As for `O=C1CC(c2ccccc2)Cc2nc3ccc(Br)cc3cc21` (stereo not given), the growth is -28.4% (active).
Under `Clc1ccc2[nH]cc(-c3cncn3CCc3ccccc3)c2c1` stands 45.1% (inactive); under `N#CC1(C#N)C(c2cccs2)NC(c2cccs2)C1(C#N)C#N` (stereo not given), 99% (inactive).
To `CNC(=O)c1[nH]cc(-c2ccc(OC)cc2)c1-c1cc(OC)c2c(c1OC)OCO2` belongs 96.4% (inactive); to `COc1ccc([C@H]2c3cc(OC)c(OC)cc3C=C(C=O)C2CO)cc1OC` (stereo not given in full), -13.9% (active); to `C=CCOC(=O)C1=C(C)N(CC)C(=O)NC1c1c(Cl)n(C)c2ccccc12` (stereo not given), 99.2% (inactive).
To `C#CCn1cnc2c(Nc3cccc(NC(=O)CCl)c3)ncnc21` belongs 7.89% (active).
For the molecule `O=C1c2ccccc2C(=O)c2sc(Nc3ccc(Cl)cc3)nc21`, the growth is -10.8% (active).
For `O=C(Nc1ccc(I)cc1F)c1cc(I)ccc1O`, the growth is -25.2% (active).
Turning to `Nc1ccc(C(=O)/C=C/c2ccccc2)cc1`, the growth is 27.4% (inactive).
To `C=C(C)[C@@H]1CC[C@]2(C(=O)Nc3ccccn3)CC[C@]3(C)[C@H](CC[C@@H]4[C@@]5(C)CCCNC(C)(C)[C@@H]5CC[C@]43C)[C@@H]12` belongs -38.1% (active); to `COc1cc2c3c(c4c5ccccc5[nH]c4c2c(OC)c1OC)C(=O)N(O)C3=O`, 51.7% (inactive).
To `C#CCOc1cccc(Nc2ncc3ncn(C4CCN(C(=O)CCl)C4)c3n2)c1` (stereo not given) belongs -29% [6.25 µM] (active); to `COc1ccc(NC(=O)CSc2nnc(-c3cc(-c4ccccc4)nc4ccccc34)n2-c2ccccc2)cc1`, 105% (inactive).
As to `Nc1nc(=O)n([C@H]2CC=C(CO)O2)cc1F`, the growth is 88% (inactive).
To `COc1ccc(C(=S)N2CCN(c3ccccc3Cl)CC2)cc1OC` belongs 118% (inactive); to `COC1=CC(c2ccc[nH]2)=N/C1=C\c1[nH]c(C)c(C(=O)CCCCC(=O)Nc2ccccc2)c1C`, 74.9% (inactive); to `COc1ccc(/C(=C(\c2ccccc2)[N+](=O)[O-])c2ccc(OCCN3CCCC3)cc2)cc1`, 64.1% (inactive).
To `Cn1cc(-c2csc(-c3c[nH]c4ccc(F)cc34)n2)c2ccnc(Cl)c21` belongs 72% (inactive).

These data come from PubChem BioAssay (NCI).
